Bioassay records from PubChem BioAssay.
KDM4E inh: qHTS Assay for Inhibitors of Human Jumonji Domain Containing 2E (JMJD2E); 230,000 compounds, 1.6% hits; Lysine-specific demethylase 4E (Homo sapiens), B2RXH2; JMJD2E catalytic domain, FDH-coupled NADH fluorescence (FDH is formaldehyde dehydrogenase); Potency, µM (top dose mostly 57.1 µM), usual class: inhibitors; active means well fitted inhibition curve with a large enough effect, not every such curve was filed as active; inconclusive means small, poorly fitted or top-dose-only effect, or another doubt; inactive means no such curve, though single readings can be large or run the other way; further: nearly all actives have a fitted effect of over 50% in size
Tau FP inhib: qHTS for Inhibitors of Tau Fibril Formation, Fluorescence Polarization; Potency, µM (highest dose often 57.7 µM), usual class: inhibitors; K18 P301L tau heparin fibrillization, Alexa594 FP, 6 h; 280,000 compounds, 0.39% hits; further: nearly all actives have a fitted effect of over 55% in size
Target sequence (P10636 561-689 P618L limits assumed): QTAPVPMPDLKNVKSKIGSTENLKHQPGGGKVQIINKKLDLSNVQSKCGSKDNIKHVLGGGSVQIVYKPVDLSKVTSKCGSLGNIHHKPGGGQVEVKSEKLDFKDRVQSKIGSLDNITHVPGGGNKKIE
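Read-out: fluorescence polarization of Alexa 594-labeled tau (0.24 uM), 555 nm excitation, 632 nm emission. Mixtures held 15 uM unlabeled K18 P301L, compound and 20 uM heparin, pH 7 acetate buffer, incubated 6 hr at 37 C.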
Tau fluor cs: Counterscreen qHTS for Inhibitors of Tau Fibril Formation, Fluorescence Polarization. tau K18 P301L Alexa594 fluorescence, heparin fibrillization. Potency, µM (titrated, usually from 57.7 µM). 280,000 compounds, 0.93% hits; further: nearly all actives have a fitted effect of over 55% in size
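Human K18 P301L tau (15 uM unlabeled plus 0.24 uM Alexa 594-labeled, final) in 100 mM sodium acetate pH 7 was mixed with compound and 20 uM heparin and incubated 6 hr at 37 C.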
Tau ThT inhib: qHTS for Inhibitors of Tau Fibril Formation, Thioflavin T Binding; 270,000 compounds, 2.1% hits; Potency, µM (top dose mostly 57.4 µM), hits mostly inhibitors; Microtubule-associated protein tau (Homo sapiens), P10636; recombinant tau K18 P301L (four-repeat tau fragment), heparin-induced fibrillization, ThT fluorescence; further: nearly all actives have a fitted effect of over 55% in size
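Recombinant human tau K18 fragment […] carrying P301L, 15 uM unlabeled plus 0.24 uM Alexa 594-labeled, was fibrillized with 20 uM heparin in 100 mM sodium acetate pH 7 for 6 hr at 37 C; 30 uM ThT fluorescence read after 1 hr.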
ALDH1A1 block: qHTS Assay for Inhibitors of Aldehyde Dehydrogenase 1 (ALDH1A1). Aldehyde dehydrogenase 1A1 (Homo sapiens), P00352. Purified ALDH1A1, NADH fluorescence, propionaldehyde substrate. Potency, µM (doses to about 75.3 µM), most hits filed as inhibitors. 220,000 compounds, 7.3% hits. AID 1030, 2008; active means well fitted inhibition curve with a large enough effect, not every such curve was filed as active; inconclusive means small, poorly fitted or top-dose-only effect, or another doubt; inactive means no such curve, though single readings can be large or run the other way
Target sequence (P00352 whole entry, looked up): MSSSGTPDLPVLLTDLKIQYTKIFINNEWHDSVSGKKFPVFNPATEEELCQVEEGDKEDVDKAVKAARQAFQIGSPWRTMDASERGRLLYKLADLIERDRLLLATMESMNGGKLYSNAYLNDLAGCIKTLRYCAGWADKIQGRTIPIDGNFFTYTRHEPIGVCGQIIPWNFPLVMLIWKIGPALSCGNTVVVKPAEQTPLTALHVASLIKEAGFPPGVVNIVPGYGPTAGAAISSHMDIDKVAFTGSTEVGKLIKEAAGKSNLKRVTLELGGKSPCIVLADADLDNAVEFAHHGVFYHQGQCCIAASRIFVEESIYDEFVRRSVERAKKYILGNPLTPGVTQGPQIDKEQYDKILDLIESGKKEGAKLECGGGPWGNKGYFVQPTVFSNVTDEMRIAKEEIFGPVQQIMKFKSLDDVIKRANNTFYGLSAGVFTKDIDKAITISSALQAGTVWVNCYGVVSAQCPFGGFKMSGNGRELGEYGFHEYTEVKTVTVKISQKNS
HPGD inh: qHTS Assay for Inhibitors of HPGD (15-Hydroxyprostaglandin Dehydrogenase); 15-hydroxyprostaglandin dehydrogenase [NAD(+)] (Homo sapiens), P15428; purified HPGD, NADH fluorescence kinetic, PGE2 substrate; Potency, µM, actives largely listed as inhibitors; 150,000 compounds, 4.3% hits; AID 894, 2007; active means well fitted inhibition curve with a large enough effect, not every such curve was filed as active; inconclusive means small, poorly fitted or top-dose-only effect, or another doubt; inactive means no such curve, though single readings can be large or run the other way
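20 nM HPGD preincubated 15 min at room temperature with compound in 50 mM Tris-HCl pH 8, 0.01% Tween 20. Started with 1 mM NAD+ and 30 uM prostaglandin E2; NADH fluorescence (360/450 nm) read 5 times over 30-s intervals, last minus first.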
Hits are given with their value; ! = not confirmed by another sample; [ ] = dose if it differs, or a comment. Most compounds without a hit are left out; they make up all but 9.9% or so of the library. Unless noted, the call rests on the fitted dose curve; in most records, active means well fitted curve in the direction sought with a large enough effect; inconclusive means small, poorly fitted or top-dose-only effect, or another doubt; inactive means no such curve, though single readings can be large; an effect the other way counts as inactive or inconclusive.

`COc1cc(NC(=O)Cc2noc3ccccc23)cc(OC)c1OC` gave Tau FP inhib inactive, Tau fluor cs inactive and Tau ThT inhib inconclusive.
`CSc1ccccc1C(=O)NCC1CCCO1` (stereo unspecified) gave KDM4E inh inactive, Tau FP inhib inactive, Tau fluor cs inactive, Tau ThT inhib inactive, ALDH1A1 block inactive and HPGD inh 16µM.
For O=C(O)CSc1nc(-c2ccc(Cl)cc2)nc2c1oc1ccccc12 the results were KDM4E inh inactive, Tau FP inhib inactive, Tau fluor cs inactive, Tau ThT inhib inconclusive, ALDH1A1 block inconclusive and HPGD inh 15.8µM.
Screening O=C(Nc1cccnc1)Nc1cc(Cl)cc(Cl)c1 returned KDM4E inh inactive, Tau FP inhib 25.1µM, Tau fluor cs inconclusive, Tau ThT inhib inconclusive and ALDH1A1 block inconclusive.
Screening COC(=O)N/N=C/c1cn(CC(C)COc2ccccc2)c2ccccc12 (stereo unspecified) returned KDM4E inh inactive, Tau FP inhib inconclusive, Tau fluor cs 14µM[quencher], Tau ThT inhib inconclusive, ALDH1A1 block inconclusive and HPGD inh inactive.
C/C=C/c1ccc(OCCOc2ccc(C=O)cc2)c(OC)c1 was read as KDM4E inh inactive, Tau FP inhib inactive, Tau fluor cs inactive, Tau ThT inhib inconclusive, ALDH1A1 block inconclusive and HPGD inh 25.1µM.
Cc1ccc(C2CC(c3cccc(Br)c3)Nc3nnnn32)cc1 (stereo unspecified) was read as KDM4E inh inactive, Tau FP inhib inactive, Tau fluor cs inactive, Tau ThT inhib inactive, ALDH1A1 block 18µM and HPGD inh inactive.
For COc1ccc(N2CCN(C(=O)CCc3ccc(S(=O)(=O)NCC(C)C)cc3)CC2)cc1 the results were KDM4E inh inactive, Tau FP inhib inactive, Tau fluor cs inactive, Tau ThT inhib inactive, ALDH1A1 block 12.6µM and HPGD inh inactive.
Screening CC1=CC(C)(C)Nc2ccc(OC(=O)CN3C(=O)c4cccc5cccc(c45)C3=O)cc21 returned KDM4E inh 12.6µM, Tau FP inhib inconclusive, Tau fluor cs inconclusive, Tau ThT inhib 12.6µM, ALDH1A1 block 11.2µM and HPGD inh inactive.
`Cc1cc(C(=O)CSc2nnnn2C)c(C)n1Cc1ccco1` gave KDM4E inh inactive, Tau FP inhib inactive, Tau fluor cs inactive, Tau ThT inhib inactive and ALDH1A1 block 28µM.
Screening Cc1ccc(S(=O)(=O)N[C@H](C(=O)N2CCC3(O)CCCCC3C2)c2ccccc2)cc1 (stereo partly specified) returned KDM4E inh inactive, Tau FP inhib inactive, Tau fluor cs inactive, Tau ThT inhib inactive, ALDH1A1 block inconclusive and HPGD inh inactive.
Screening CN(C)c1nc(SCC(=O)Nc2ccccc2)nc(N2CCOCC2)n1 returned KDM4E inh inactive, Tau FP inhib inactive, Tau fluor cs inactive, Tau ThT inhib inactive and ALDH1A1 block 25µM.
`CCOc1cc(-c2ccc(OC(=O)c3ccc(Cl)cc3)c(OC)c2)cc(=O)c2c(C)oc(C)c12` gave Tau FP inhib inactive, Tau fluor cs inactive and Tau ThT inhib inactive.
Screening O=C(Nc1nc(-c2ccc(Cl)s2)cs1)c1cccs1 returned KDM4E inh inconclusive, Tau FP inhib inconclusive, Tau fluor cs 28µM[quencher], Tau ThT inhib inconclusive, ALDH1A1 block inconclusive and HPGD inh inactive.
For CCc1ccc(OCc2nc(-c3ccc(OC)cc3)no2)c(Br)c1 the results were Tau FP inhib inactive, Tau fluor cs inactive and Tau ThT inhib inconclusive.
Screening CCCCn1cnc2c(oc3nc4c(cc32)CCCC4)c1=O returned KDM4E inh inconclusive, Tau FP inhib inactive, Tau fluor cs inactive, Tau ThT inhib inconclusive and ALDH1A1 block 1.26µM.
Screening CC(C)Oc1ccc(/C(O)=C2/C(=O)C(=O)N(CCN3CCOCC3)C2c2ccccc2)cc1 (stereo unspecified) returned KDM4E inh inactive, Tau FP inhib inactive, Tau fluor cs inactive, Tau ThT inhib inactive, ALDH1A1 block 22.4µM and HPGD inh inactive.
For CC(=O)Nc1ccc(C(=O)CSc2nnnn2C2CCCC2)cc1 the results were KDM4E inh inactive, Tau FP inhib inactive, Tau fluor cs inactive, Tau ThT inhib inactive and ALDH1A1 block 16µM.
For CCOc1ccc(N(c2nc(-c3ccc(OC)c(OC)c3)no2)c2nc(-c3ccc(OC)c(OC)c3)no2)cc1 the results were Tau FP inhib inactive, Tau fluor cs inactive and Tau ThT inhib inactive.
Screening Cc1nc2ccccc2c(C)c1C(=O)c1ccccc1 returned KDM4E inh inactive, Tau FP inhib inactive, Tau fluor cs inactive, Tau ThT inhib inactive and ALDH1A1 block inactive.
`O=[N+]([O-])c1cc(Cl)ccc1N1CCCC1` gave KDM4E inh inactive, Tau FP inhib inactive, Tau fluor cs inactive, Tau ThT inhib inactive and ALDH1A1 block inconclusive.
For CC1=C(C(=O)NCc2cccc(Cl)c2)C2(CCCCCC2)OC1=O the results were Tau FP inhib inactive, Tau fluor cs inactive and Tau ThT inhib inactive.
O=C(Cc1ccccc1)NCCSCc1ccc(Cl)cc1 was read as KDM4E inh inactive, Tau FP inhib inactive, Tau fluor cs inactive, Tau ThT inhib inactive, ALDH1A1 block inconclusive and HPGD inh 31.6µM.
Screening CCc1ccc(/C=N/NC(=O)c2cc(C)on2)s1 returned KDM4E inh inactive, Tau FP inhib inactive, Tau fluor cs inactive, Tau ThT inhib inactive, ALDH1A1 block inactive and HPGD inh inactive.
COC(=O)c1cnn2c(C(F)(F)F)cc(-c3ccc(F)cc3)nc12 was read as KDM4E inh inactive, Tau FP inhib inactive, Tau fluor cs inactive, Tau ThT inhib inactive, ALDH1A1 block inconclusive and HPGD inh inconclusive.
For CCOc1ccc(NC(=O)c2cccc(OC(=S)N3CCC(C)CC3)c2)cc1 the results were KDM4E inh inactive, Tau FP inhib inactive, Tau fluor cs inconclusive, Tau ThT inhib inconclusive, ALDH1A1 block inactive and HPGD inh inactive.
COc1ccc(NC(=O)CN2CCN(CC(=O)Nc3ccc4c(c3)OCO4)CC2)cc1 was read as KDM4E inh inactive, Tau FP inhib inactive, Tau fluor cs inactive, Tau ThT inhib inactive, ALDH1A1 block 6.3µM and HPGD inh inactive.
